Each structure is given as a SMILES string. Values joined by “and” are separate entries in the source; they are usually repeats but may differ in a detail not shown here. Equal entries are not always repeated. The panel holds about 83,000 compounds, 20% with a hit somewhere; the sample as a whole holds those more often.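 A percent growth of 40 corresponds to 60% growth inhibition; 0 means no net growth; -100 means all cells died. Active threshold: below 10.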 Unmarked numbers belong to inactive results. Active and inactive are the calls of the source.

Among the test systems are NCI-H23 lung; NCI-H226 lung; NCI-H322M lung; HOP-62 NSCLC; NCI-H460 lung; HOP-92 NSCLC; NCI-H522 lung; A549/ATCC NSCLC; 786-0 renal; COLO 205 colon; DU-145 prostate; K-562 leukemia; MALME-3M melanoma; MDA-MB-231 breast; RXF 393 renal; SF-268 CNS; SF-295 CNS; SF-539 CNS; UACC-257 melanoma; M14 melanoma.
Common to all, as to test: NCI-60 one-dose screen, 48 h (100 = growth as untreated, 0 = no growth, -100 = all killed)
Common to all, as to details: 10 µM unless noted

Regarding `Cc1ccc(Cl)cc1N1CCN(C(=O)[C@@H]2C[C@@H]2c2ccc(F)cc2)CC1`, the growth with NCI-H23 lung was 84.2%; in the test with NCI-H226 lung, 73.6%; with NCI-H322M lung, 93%; in the test on HOP-62 NSCLC it was 100%; in the test on NCI-H460 lung, 99.7%; with HOP-92 NSCLC, 74.9%. Besides, the growth in the test on NCI-H522 lung is 69.3%; in the test with A549/ATCC NSCLC, 77.7%; in the test on 786-0 renal, 93.6%; in the test on COLO 205 colon, 107%; with DU-145 prostate, 114%; with K-562 leukemia, 75.6%. Also, the growth in the test with MALME-3M melanoma was 95%; in the test with MDA-MB-231 breast, 102%; in the test with RXF 393 renal it was 103%; in the test with SF-268 CNS it was 90.1%; in the test on SF-295 CNS it was 88.9%; with SF-539 CNS it was 95.6%. Moreover, the growth in the test on UACC-257 melanoma was 95.4%; in the test with M14 melanoma, 93.4%.

With `CCCCCCCCCCCCCCCCCCOc1cccc(CC(=O)OCC[N+](CC)(CC)CC)c1`, the growth in the test with NCI-H23 lung was 35.7%; with NCI-H226 lung it was 59.6%; in the test on NCI-H322M lung, 77.7%; in the test with HOP-62 NSCLC, 69.1%; in the test on NCI-H460 lung, 67%; with HOP-92 NSCLC, 52.3%. In addition, the growth in the test on NCI-H522 lung is 38.5%; in the test on A549/ATCC NSCLC it was 60%; in the test with 786-0 renal, 58.5%; in the test on COLO 205 colon, 47%; with DU-145 prostate, 73.8%; in the test with K-562 leukemia, 31.8%. For the same compound, the growth is 74.1% in the test with MALME-3M melanoma; 41.4% in the test with MDA-MB-231 breast; 8.82% (active) in the test on RXF 393 renal; 61.7% in the test on SF-268 CNS; 40.9% in the test with SF-295 CNS; 51.1% in the test with SF-539 CNS. For the same compound, the growth in the test with UACC-257 melanoma was 114%; with M14 melanoma, 42.3%.

As for `O=C(CN1C(=O)S/C(=C\C(Cl)=C\c2ccccc2)C1=O)NCCCn1ccnc1`, the growth was 24% with NCI-H23 lung; 41.9% with NCI-H226 lung; 90.8% in the test with NCI-H322M lung; 84.9% in the test on HOP-62 NSCLC; 68.5% in the test on NCI-H460 lung; 52.5% with HOP-92 NSCLC. The growth is -3.5% (active) with NCI-H522 lung; 85.2% in the test on A549/ATCC NSCLC; 9.43% (active) in the test with 786-0 renal; 4.93% (active) in the test with COLO 205 colon; 31.5% with DU-145 prostate; 5.22% (active) in the test with K-562 leukemia. Moreover, the growth with MALME-3M melanoma was 25.4%; in the test on MDA-MB-231 breast, 21.5%; in the test with RXF 393 renal, -25.9% (active); with SF-268 CNS it was 86.7%; in the test with SF-295 CNS, 79.8%; in the test with SF-539 CNS, 15.2%. Besides, the results for the growth with UACC-257 melanoma and in the test on M14 melanoma were 75.1% and 21.3%, respectively.

`CCCN1C(=O)/C(=c2\sc3n(c2=O)C2C(NN=3)N(CC)C(=O)N2CC)c2ccccc21` (stereo not given): the growth with NCI-H23 lung is 37.8%; in the test on NCI-H226 lung, 57.1%; in the test with NCI-H322M lung, 53.1%; in the test on HOP-62 NSCLC it was 45.8%; in the test on NCI-H460 lung it was 5.57% (active); in the test on HOP-92 NSCLC it was 67.7%. Further, the growth is 1.15% (active) in the test on NCI-H522 lung; 26.2% with A549/ATCC NSCLC; 36.5% in the test with 786-0 renal; 17.5% in the test with COLO 205 colon; 13.6% in the test with DU-145 prostate; 9.52% (active) in the test with K-562 leukemia. For the same compound, the growth with MALME-3M melanoma is 45.4%; with MDA-MB-231 breast, 13.9%; with RXF 393 renal, 17.3%; with SF-268 CNS, 58.7%; in the test on SF-295 CNS, 7.46% (active); in the test on SF-539 CNS it was -17% (active). For the same compound, the growth is 24.5% with UACC-257 melanoma and 17.5% in the test on M14 melanoma.

With `COc1ccc(/C=N/C2=C(C#N)C(c3ccccc3)c3c(ccc4ccccc34)O2)cc1` (stereo not given), the growth was 36.9% in the test on NCI-H23 lung; 33.8% in the test on NCI-H226 lung; 40.9% with NCI-H322M lung; 35.5% in the test with HOP-62 NSCLC; 15.5% in the test with NCI-H460 lung; 53.9% in the test with HOP-92 NSCLC. In addition, the growth in the test with NCI-H522 lung was 2.3% (active); in the test on A549/ATCC NSCLC, 41.9%; in the test with 786-0 renal it was 29.2%; in the test on COLO 205 colon, 0.29% (active); with DU-145 prostate, 24.6%; with K-562 leukemia, 8.18% (active). Further, the growth in the test on MALME-3M melanoma was 47.5%; in the test on MDA-MB-231 breast, 33.4%; in the test on RXF 393 renal it was -8.72% (active); with SF-268 CNS it was 50.7%; in the test on SF-295 CNS, 10.9%; in the test on SF-539 CNS it was 6.89% (active). Further, the growth in the test with UACC-257 melanoma was 61.8%; in the test with M14 melanoma it was 11.8%.

In the case of `COc1ccc(C2=C(CN)C(O)NC(=NCC(=O)c3ccc4ccccc4c3)N2)cc1` (stereo not given), the growth was 103% with NCI-H23 lung; 100% in the test with NCI-H226 lung; 104% with NCI-H322M lung; 98.7% with HOP-62 NSCLC; 114% in the test on NCI-H460 lung; 113% in the test on HOP-92 NSCLC. Also, the growth in the test with NCI-H522 lung was 86%; in the test with A549/ATCC NSCLC it was 95.5%; with 786-0 renal it was 98.5%; in the test with COLO 205 colon, 87.4%; with DU-145 prostate, 107%; in the test with K-562 leukemia, 102%. Also, the growth is 101% with MALME-3M melanoma; 103% in the test on MDA-MB-231 breast; 112% with RXF 393 renal; 94.1% in the test with SF-268 CNS; 98.4% in the test with SF-295 CNS; 90.8% with SF-539 CNS. The growth is 91.3% in the test on UACC-257 melanoma and 95.1% in the test with M14 melanoma.

In the case of `COc1ccc(-c2cc(=O)c3c(O)cc(O)cc3o2)cc1`, the growth was 96.3% and 100% in the test with NCI-H23 lung; 106% in the test on NCI-H226 lung; 109% and 103% with NCI-H322M lung; 113% and 114% in the test on HOP-62 NSCLC; 104% and 97.2% in the test on NCI-H460 lung; 95.4% and 75% in the test on HOP-92 NSCLC. The growth with NCI-H522 lung is 83.2% and 77.9%; in the test on A549/ATCC NSCLC, 97.1% and 94.8%; in the test on 786-0 renal it was 107%; with COLO 205 colon it was 101%; in the test on DU-145 prostate it was 103% and 97.8%; with K-562 leukemia, 91.5%. For the same compound, the growth was 113% and 110% with MALME-3M melanoma; 113% and 91.4% in the test with MDA-MB-231 breast; 121% and 116% in the test with RXF 393 renal; 98.5% and 99.4% in the test on SF-268 CNS; 101% and 104% with SF-295 CNS; 94.5% and 105% in the test with SF-539 CNS. In addition, the growth in the test with UACC-257 melanoma is 127% and 126%; in the test on M14 melanoma, 118% and 122%.

For the origin of these results see PubChem BioAssay (NCI).
